# From PubChem BioAssay
# Inconclusive results are not listed. Activity calls are given as the source filed them. Unless noted, the limit is not given here; nearly all actives have AC50 up to about 26 µM.
# How the values were obtained:
# [1] = viability loss in pontine glioma line – cell-based, SU-DIPG-XXV, MIPE5.0, CellTiter-Glo, qHTS, dose response (AID 1347065); conditions: CellTiter-Glo ATP luminescence;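 also: cells exposed to compound for 48 hours before ATP readout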
# [2] = JHH-DIPG-1 glioma cell viability, MIPE5.0 library, CellTiter-Glo luminescence, qHTS (AID 1347067); conditions: JHH-DIPG-1 glioma viability, CellTiter-Glo ATP luminescence;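 also: cells exposed to compound for 48 hours before readout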
# [3] = growth inhibition of DIPG cells – cell-based, MIPE5.0 library, qHTS (AID 1347068; cut-off not given, nearly all actives have IC50 up to about 30 µM;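 as to IC50: cells exposed to compound for 48 hours before viability readout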); conditions: SU-DIPG-XXV viability
smiles,measurement,setting,value
Cc1ccc(Nc2nnc(Cc3ccncc3)c3ccccc23)cc1Br,AC50,[1],14.8 µM (active)
same,AC50,[2],18.6 µM (active)
Nc1nccc(-c2c(-c3ccc(F)cc3)ncn2C2CCN(Cc3ccon3)CC2)n1,outcome,[1],inactive
same,outcome,[2],inactive
same,outcome,[3],inactive
COC(=O)C1C2CC3c4[nH]c5cc(OC)ccc5c4CCN3CC2CC(OC(=O)c2cc(OC)c(OC)c(OC)c2)C1OC (stereo unspecified),AC50,[1],20.9 µM (active)
same,AC50,[2],23.5 µM (active)
same,outcome,[3],inactive
COC(=O)/C=C/C(=O)N(O)CCCCNCc1ccc(COC(=O)Nc2cccc3ccccc23)cc1,AC50,[1],20.9 µM (active)
same,AC50,[2],18.6 µM (active)
C[C@H](NC(=O)c1c(N)nn2cccnc12)c1cc2cccc(C#Cc3cnn(C)c3)c2c(=O)n1-c1ccccc1,AC50,[1],12.9 µM (active)
same,outcome,[3],inactive
Cc1nnn(C)c1-c1cnc2c3ccc(C(C)(C)O)cc3n([C@H](c3ccccc3)C3CCOCC3)c2c1,AC50,[1],0.372 µM (active)
same,AC50,[2],8.33 µM (active)
Clc1cc2c(NC3CCCC3)nnc(-c3ccncc3)c2cc1Cl,AC50,[1],23.5 µM (active)
same,outcome,[3],inactive
Cc1cc(Nc2ncnc3ccc(NC4=NC(C)(C)CO4)cc23)ccc1Oc1ccn2ncnc2c1,AC50,[1],14.8 µM (active)
same,outcome,[3],inactive
COc1ccccc1C(=O)Nc1cc2c(cc1N1CCCCC1)n(C)c(=O)n2C,AC50,[1],18.6 µM (active)
same,outcome,[3],inactive
CCCN(CCC)C(=O)C1=Cc2ccc(-c3ccc(C(=O)N4CCCC4)cc3)cc2N=C(N)C1,AC50,[1],20.9 µM (active)
same,AC50,[2],23.5 µM (active)
same,outcome,[3],inactive
COc1cc(N2CCN(C)CC2)ccc1Nc1ncc2c(n1)N(C)c1ccccc1C(=O)N2,AC50,[1],20.9 µM (active)
same,outcome,[3],inactive
CNC(=O)Cn1cc(-c2ccc3c(c2)C(F)CC32NC(=O)N(CC(=O)N(Cc3ccc(F)cc3)C(C)C(F)(F)F)C2=O)cn1 (stereo unspecified),outcome,[1],inactive
same,outcome,[2],inactive
same,outcome,[3],inactive
CN1CC[C@@H](c2c(O)cc(O)c3c(=O)cc(-c4ccc(C(F)(F)F)cc4Cl)oc23)[C@@H]1CO,AC50,[1],23.5 µM (active)
same,outcome,[2],inactive
CN1CCN(C(=O)c2ccc(-c3ccc4c(C=O)c(O)ccc4c3)s2)CC1,AC50,[1],16.6 µM (active)
same,outcome,[3],inactive
C[C@@H]1CC2C3C[C@H](F)C4=CC(=O)C=C[C@]4(C)[C@@]3(F)[C@@H](O)C[C@]2(C)[C@@]1(OC(=O)c1ccco1)C(=O)SCF (stereo partly specified),AC50,[1],20.9 µM (active)
same,outcome,[3],inactive
COc1ccc(CNC(=O)c2cc(-c3cncc(Cl)c3)cnc2-c2ccccn2)nc1OC,outcome,[1],inactive
same,outcome,[2],inactive
same,outcome,[3],inactive
O=C(NCCCNC(=O)c1ccc[nH]c1=O)c1cc(-c2ccccc2)on1,outcome,[1],inactive
same,AC50,[2],14.8 µM (active)
same,outcome,[3],inactive
Cc1nc(-c2cccnc2)sc1C(=O)Nc1ccccc1-c1cn2c(CN3CCOCC3)csc2n1,outcome,[1],inactive
same,outcome,[3],inactive
CC(C)(CNC(=O)c1cccc(-c2noc(C(F)(F)F)n2)c1)c1coc(-c2ccccc2)n1,AC50,[1],20.9 µM (active)
same,outcome,[3],inactive
CC1CCC(n2c3cnccc3c3cnc(Nc4ccc5c(n4)CCN(C(=O)CO)C5)nc32)CC1 (stereo unspecified),outcome,[1],inactive
same,outcome,[2],inactive
same,outcome,[3],inactive
Cn1ncc2cc(-c3cnc(N)c(Cl)c3N3CCC4(CCNC4=O)CC3)ccc21,AC50,[1],20.9 µM (active)
same,outcome,[2],inactive
O=c1oc2c(C3OCCCO3)c(O)ccc2c2c1CNCC2,outcome,[1],inactive
same,outcome,[2],inactive
same,outcome,[3],inactive
Cc1ccc(-c2ccc(C)cn2)nc1,outcome,[1],inactive
same,outcome,[2],inactive
same,outcome,[3],inactive
CCOCOC[C@H](C[C@H](C)C(=O)NO)NC(=O)c1ccc(Oc2ccccc2)cc1,outcome,[1],inactive
same,outcome,[2],inactive
same,outcome,[3],inactive
Cc1ccc(NC(=O)c2ccc(CN3CCNCC3)cc2)cc1Nc1nccc(-c2cccnc2)n1,AC50,[1],23.5 µM (active)
same,outcome,[2],inactive
same,outcome,[3],inactive
c1ccc(-c2ccc(CNc3nc(-c4ccccn4)nnc3-c3ccccc3)cc2)cc1,AC50,[1],3.32 µM (active)
same,AC50,[2],10.5 µM (active)
same,IC50,[3],2.95 µM (active)
CCC(CC)C(c1ccc(Nc2nc3ccccc3s2)cc1)n1cncn1 (stereo unspecified),AC50,[1],18.6 µM (active)
same,IC50,[3],20.9 µM (active)
